According to PubChem BioAssay AID589 (National Center for Advancing Translational Sciences (NCATS), 2007):
Out of some 59,000 compounds screened, about 6,200 (11%) were called active. Another 9% or so got no clear call; they are omitted. Cut-off read from the data, not from the text of the source: active = max dye-equivalent concentration above about 10 nM; inconclusive = mostly about 1.1 nM to 9.6 nM; inactive = weaker than that. The full list was thinned out, with actives kept by preference.

Assay: qHTS Assay for Spectroscopic Profiling in 4-MU Spectral Region
Conditions: compound autofluorescence, 340/450 nm, 4-MU equivalents; active compounds read high
Outline: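 Intrinsic fluorescence at 340/450 nm (ex/em) was read after 15 min at room temperature in pH 8.0, 100 mM Tris. Each compound concentration expressed as 4-MU-equivalent concentration from a six-point 4-MU standard series on each plate.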

| Structure (SMILES) | max dye-equivalent concentration |
| --- | --- |
| CCCCNc1nc2ccccc2nc1NS(=O)(=O)c1cccs1 | 45 nM (active) |
| CCN1CCN(c2ncnc3c2oc2nc(C)c4c(c23)CC(C)(C)OC4)CC1 | inactive |
| Cc1cc(Cl)c(S(=O)(=O)NCc2cccnc2)cc1OCC(N)=O | inactive |
| O=C(CCC(=O)c1cccs1)NCc1ccccc1 | inactive |
| O=C(NC1CCCCC1)n1c(=O)oc2cc(S(=O)(=O)N3CCCCC3)ccc21 | inactive |
| COc1ccc(C(=O)NC(=O)CSc2nnc(-c3ccco3)n2-c2ccccc2)cc1 | inactive |
| O=C(NCCc1ccccn1)c1ccc(COc2ccccc2)o1 | inactive |
| O=C(c1cccs1)N1CCN(C(=O)N2CCOCC2)CC1 | inactive |
| CC(=O)N1CCC2(CCCN(Cc3ccccc3)C2)CC1 | inactive |
| Cc1ccc(S(=O)(=O)NC(=O)NN2C[C@H]3CCC[C@@H]3C2)cc1 | inactive |
| O=c1cc(-c2ccccc2)[nH]c2nc(Cl)ccc12 | 76 nM (active) |
| CCC(=O)Nc1ccccc1N1CCN(S(C)(=O)=O)CC1 | inactive |
| COC(=O)c1ccc(Oc2nc(NC(C)C)nc(SC)n2)cc1 | inactive |
| Oc1ccccc1CNCc1ccccc1O | inactive |
| CC(C)Cc1ccc(S(=O)(=O)N2CCN(C(=O)c3ccco3)CC2)cc1 | inactive |
| Cc1cc(NC(=O)CN2CCC(O)(c3cccc(F)c3)CC2)no1 | inactive |
| Cc1nc(C)c(C(=O)Nc2ccc(C)c(F)c2)o1 | inactive |
| CCOC(=O)c1cc(NC(=O)c2cccnc2)cc(C(=O)OCC)c1 | inactive |
| CN1CCN(c2ncncc2-c2ccc(C(=O)N(C)C)cc2)CC1 | inactive |
| Cc1ccc2c(c1)c1ncnc(N3CCc4ccccc4C3)c1n2C | 140 nM (active) |
| O=C(Nc1ccn(Cc2ccc(F)cc2)n1)c1ccncc1 | inactive |
| Cc1ccc(NC(=O)CCNS(=O)(=O)c2ccc3c(c2)oc(=O)n3C)cc1C | inactive |
| O=c1c2[nH]c3ccc(Cl)cc3c2ncn1Cc1ccccn1 | inactive |

| Structure (SMILES) | max dye-equivalent concentration |
| --- | --- |
| COC(=O)c1nc(NC(=O)c2ccc(Cl)cc2)n[nH]1 | inactive |
| CCOc1cc(C)c(Cl)cc1S(=O)(=O)n1nnc2ccccc21 | inactive |
| O=C(Nc1ccc(Oc2ccccc2)cc1)c1ccco1 | inactive |
| c1ccc2c(Nc3ccncc3)nc(-c3ccoc3)nc2c1 | inactive |
| CCc1ccc2oc(-c3ccc(N)cc3)nc2c1 | 120 nM (active) |
| c1ccc2sc(SCCSc3nc4ccccc4s3)nc2c1 | inactive |
| Cc1nc(Nc2ccc3c(c2)OCCO3)c2nnn(Cc3ccccc3Cl)c2n1 | 640 nM (active) |
| O=C(Nc1ccc(S(=O)(=O)N2CCCC2)cc1Cl)C1=COCCO1 | inactive |
| O=c1cnc2cnc(Nc3ccccc3)nc2n1Cc1ccc(F)cc1 | inactive |
| CCOC(=O)N1CCN(Cc2oc(CO)cc(=O)c2O)CC1 | inactive |
| c1ccc(CNc2ncncc2-c2cccnc2)cc1 | inactive |
| CCOc1nc(-c2ccc(OC)cc2)ccc1-c1noc(-c2cc(OC)c(OC)c(OC)c2)n1 | 57 nM (active) |
| Cc1cc(N2CCCCC2)nc2ccc(Cc3ccc4nc(N5CCCCC5)cc(C)c4c3)cc12 | 45 nM (active) |
| CCC(C(=O)NC1CCCC1)N(C(=O)c1snc(C(N)=O)c1N)c1ccc2c(c1)OCCO2 (stereo unspecified) | inactive |
| c1ccc(-n2nnnc2N2CCOCC2)cc1 | inactive |
| COC(=O)c1ccc(C2NC(=O)NC(C)=C2C(=O)N(C)C)cc1 (stereo unspecified) | inactive |
| CCN(CC)c1ccc(C(=O)OCC(=O)c2ccco2)cc1 | inactive |
| Nc1cc(=O)nc(SCc2ccccc2)n1Cc1ccco1 | inactive |
| O=C(c1ccco1)N1CCC[C@@]2(CCN(Cc3nccs3)C2)C1 | inactive |
| CCC12CN3CC(CC)(CN(C1)C31C(=O)N(C)c3ccc(C)cc31)C2=O (stereo unspecified) | inactive |
| Cc1ccc(-n2ncc3c(N4CCN(c5ccc(F)cc5)CC4)ncnc32)c(C)c1 | inactive |
| CC1=C(C(=O)OC2CCCCC2)C(c2cccnc2)n2ncnc2N1 (stereo unspecified) | inactive |
| COc1ccc2c(c1)CCc1c(C(=O)Nc3c(C)n(C)n(-c4ccccc4)c3=O)noc1-2 | inactive |

| Structure (SMILES) | max dye-equivalent concentration |
| --- | --- |
| Cc1ccc(F)cc1NC(=O)c1cccc(N(C)C)c1 | inactive |
| O=C(c1ccco1)N1CCN(C(=O)C2c3ccccc3Oc3ccccc32)CC1 | inactive |
| COC(=O)c1cccc(NC(=O)CN2CCC(NC(=O)c3cc(OC)c(OC)c(OC)c3)CC2)c1 | inactive |
| O=C(c1cccc2ccccc12)N1CCN(c2ccccc2F)CC1 | inactive |
| COc1ccccc1CNc1ncnc2ccc(-c3c(C)noc3C)cc12 | inactive |
| Oc1ccc2nc(Cc3ccccc3)[nH]c2c1 | inactive |
| COc1cc(C(=O)N(Cc2ccc(N(C)C)cc2)C2CCS(=O)(=O)C2)cc(OC)c1OC (stereo unspecified) | inactive |
| CC1(C)SC2c3ccccc3C(=O)N2[C@@H]1C(=O)NCc1ccco1 (stereo partly specified) | inactive |
| CC(=O)c1ccc(N2C(=NC(=O)C(C)C)SC3CS(=O)(=O)CC32)cc1 (stereo unspecified) | inactive |
| O=C1c2ccccc2C(=O)N1CCCSc1ccccc1 | inactive |
| CCN(CC)S(=O)(=O)c1cccc(C(=O)NCC(=O)OCC(=O)NCc2ccccc2)c1 | inactive |
| Cc1ccc(C)c(S(=O)(=O)N2CC(=O)Nc3ccccc32)c1 | inactive |
| Cc1cccc2cc(C#N)c(N3CCCC3)nc12 | 42 nM (active) |
| CCOC(=O)C1C(=O)OC2(CCCC2)C1C(=O)OCC (stereo unspecified) | inactive |
| CC(=O)c1ccc(-n2nnnc2SCC(=O)N2CCN(C(=O)c3ccco3)CC2)cc1 | inactive |
| Cc1cc(Cl)ccc1OCC(=O)Oc1c(Cl)c(Cl)c(Cl)c(Cl)c1Cl | inactive |
| COCCNC(=O)c1snc2ccc(Cl)cc12 | 49 nM (active) |
| CC(C)NS(=O)(=O)c1ccc(CCC(=O)N2CCOCC2)cc1 | inactive |
| COCCCNC(=O)CSc1nc2ccc(N3CCOCC3)cc2c(=O)n1CCc1ccccc1 | 54 nM (active) |
| CCC(c1nnnn1Cc1ccco1)N(Cc1cc2cc(OC)ccc2[nH]c1=O)C1CCCCC1 (stereo unspecified) | 22 nM (active) |
| COC(=O)Nc1nc2ccc(Sc3ccccc3)cc2[nH]1 | 14 nM (active) |
| O=C(c1csnn1)N1CCC[C@@]2(CCN(c3cccc(-c4ccccc4)c3)C2)C1 | inactive |
| CCOC(=O)CSc1nc2c(sc(=S)n2CCc2ccccc2)c(=O)n1Cc1ccco1 | inactive |

| Structure (SMILES) | max dye-equivalent concentration |
| --- | --- |
| O=C(CN1CCN(c2nc(-c3ccccc3)cs2)CC1)NCc1ccc2c(c1)OCO2 | inactive |
| COc1cc2nc(N3CCN(C(=O)[C@@H]4CCCO4)CC3)nc(N)c2cc1OC | 890 nM (active) |
| Cc1cc(C)nc(N2CCN(c3ncnc4c3oc3ccccc34)CC2)n1 | inactive |
| CC1(C)CC(=O)C=C(NCCCN2CCCC2=O)C1 | inactive |
| CCOc1cc(C2C(C(=O)OC)=CN(C3CCCC3)C=C2C(=O)OC)cc(Br)c1O | 200 nM (active) |
| COc1ccc(-n2c(C)cc(C(=O)CSc3nnc(-c4cccs4)o3)c2C)cc1 | inactive |
| O=C(CSc1nnc(-c2ccco2)n1CC1CCCO1)c1ccccc1 (stereo unspecified) | inactive |
| CCOC(=O)N1CCN(S(=O)(=O)c2cc3c(cc2C)NC(=O)CO3)CC1 | inactive |
| CCOC(=O)c1cc(NC(=O)SCC(=O)O)c(C)nc1C | inactive |
| CCc1ccc(NC(=O)CSc2nnc(-c3cnccn3)n2Cc2ccco2)cc1 | inactive |
| CC(=O)c1cc2c(cc1N)OCO2 | inactive |
| COc1ccc(NC(=O)N2CC3(CCN(C(=O)c4cccn4C)CC3)C2)cc1 | inactive |
| CC(=O)Nc1ccc(S(=O)(=O)N2CCN(CCCOc3cc(C)ccc3C)CC2)cc1 | inactive |
| COc1cc(NC(=O)N2CCOCC2)cc(OC)c1 | inactive |
| Clc1ccc(C=Nc2ccc3c(c2)Cc2ccccc2-3)c(Cl)c1 | inactive |
| O=c1c2cc3c(=O)n(CC4CCCO4)c(=O)c3cc2c(=O)n1CC1CCCO1 (stereo unspecified) | inactive |
| Cc1c(C)c2cc3c4c(oc3c(C)c2oc1=O)CCCC4 | 30 nM (active) |
| COc1ccc2c(c1)CCc1c(C(=O)N3CCCC3)noc1-2 | inactive |
| Clc1cccc(-c2nc3nc4ccccc4nc3n2Cc2ccco2)c1 | 110 nM (active) |
| COc1cccc(OCC(=O)Nc2ccccc2C(N)=O)c1 | inactive |
| O=S(=O)(NCc1ccc2c(c1)OCO2)c1cccc2nsnc12 | inactive |
| Cc1occc1C(=O)Nc1cccc(Cn2cccn2)c1 | inactive |
| Cn1c(-c2ccco2)nc2cc3ccccc3cc21 | 890 nM (active) |

| Structure (SMILES) | max dye-equivalent concentration |
| --- | --- |
| COc1ccc(CNC(=O)c2c(C)cc(=O)oc2C)cc1OC | inactive |
| O=c1c2ccccc2oc2nc(C3CCCCC3)n(Cc3ccco3)c(=O)c12 | inactive |
| Cc1cccc(Cn2c(N3CCN(c4ccccc4)CC3)nc3c2c(=O)n(C)c(=O)n3C)c1 | inactive |
| CC(=O)Nc1cccc2c1[n+]([O-])c(C)c(C)[n+]2[O-] | inactive |
| Cc1nc2ccc(NC(=O)N3CCC(c4ccccc4)C3)cc2nc1C (stereo unspecified) | 550 nM (active) |
| CCCC(=O)Nc1cc(OCC)c(NC(=O)NC2CCCCC2)cc1OCC | inactive |
| O=C(CN1C(=O)CCS(=O)(=O)c2ccccc21)NCc1ccc(F)cc1 | inactive |
| CCC(c1nnnn1C1CCCC1)N(Cc1cccs1)Cc1cc2cccc(C)c2[nH]c1=O (stereo unspecified) | inactive |
| c1ccc(-c2cc(-c3nnc4sc(-c5ccccn5)nn34)[nH]n2)cc1 | inactive |
| COc1cc(C2C(C(=O)c3ccc(C)o3)=C(O)C(=O)N2Cc2cccnc2)ccc1O (stereo unspecified) | inactive |
| CCCC[C@H]1C(=O)N(c2ccccc2)N(c2ccc(O)cc2)C1=O | inactive |
| CCC(=O)N(Cc1cc2cc(OC)ccc2[nH]c1=O)c1ccccc1C | 200 nM (active) |
| CCCCC(=O)N1CC2(C)CN(C(=O)CCCC)CC(C)(C1)C2=O | inactive |
| CCOc1ccccc1Oc1cn[nH]c1-c1ccc(OC)cc1O | inactive |
| CCC1=C(C(=O)OC)C(c2cc(OC)ccc2OC)C(C#N)=C(N)O1 (stereo unspecified) | inactive |
| CC(=O)N1CCN(CCN=CC2=C(O)CC(C)(C)CC2=O)CC1 | inactive |
| CC(=O)O[C@]1(C(C)=O)CC[C@@H]2[C@@H]3C=C(C)C4=CC(=O)CC[C@@]4(C)[C@H]3CC[C@]21C | inactive |
| COc1ccc(N(CC(=O)NC(C)(C)C)C(=O)c2ccco2)cc1 | inactive |
| CC(C)CNC(=O)C1CCCN(S(=O)(=O)c2ccc(-n3cnnn3)cc2)C1 (stereo unspecified) | inactive |
